Compounds with a hit are over-represented: about 18% of the library has one in this group of screens.
TDP1 inh – TDP1 (human) enzyme inhibition | recombinant TDP1, AlphaScreen DNA substrate cleavage | Potency, µM (top dose mostly 130 µM), inactives show at the top dose activity change, negative = inhibition, usual class: inhibitors | 350,000 compounds, 0.28% hits; further: nearly all actives have a fitted effect of over 40% in size
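Steps: enzyme plus compound, 15 min RT; add biotin/phosphotyrosine-FITC oligonucleotide (15 nM final), react 5 min; add donor/acceptor beads (10 ug/ml final), 10 min; read AlphaScreen. Tdp1 at 1 nM final.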
DT40 TDP1 CPT – DT40-hTDP1 cell growth loss with CPT | chicken DT40 Tdp1-/-;hTDP1 cells + 20 nM CPT, ATP luminescence, 48 h | Potency, µM (doses to about 46.2 µM), for the others: at the top dose activity change, negative = growth inhibition, usual class: inhibitors | 420,000 compounds, 12% hits; further: nearly all actives have a fitted effect of over 55% in size
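Cell growth measured by CellTiter-Glo luminescence after a minimum 48 h, 37 C compound exposure with 20 nM CPT in Tdp1-knockout DT40 cells stably expressing hTDP1, seeded 400/well; qHTS titration format.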
PLK1 PBD block – inhibitors of human PLK1 polo-box domain binding; Potency, µM, for inactives: max response, negative = inhibition, actives largely listed as inhibitors; Plk1 PBD binding of FITC phosphopeptide, fluorescence polarization; AID 720504; 360,000 compounds, 2.8% hits; further: series mostly up to about 57 µM; nearly all actives have a fitted effect of over 65% in size
GCN5L2 inh – inhibitors of human GCN5L2 histone acetyltransferase; Potency, µM (doses to about 58.9 µM), inactives show at the top dose activity change, negative = inhibition, usual class: inhibitors; Q92830; AID 504327; 390,000 compounds, 0.21% hits; GCN5L2 HAT assay, ThioGlo1 CoA-SH fluorescence
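Titration-based screen in which CoA formation is detected via maleimide probe ThioGlo1 (50uM) turning fluorescent on thiol reaction; substrates H3(1-25) 75uM and acetyl-CoA 70uM, GCN5L2 20nM, 20 min incubation at room temperature.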
DT40 TDP1 no CPT – qHTS for Inhibitors of human tyrosyl-DNA phosphodiesterase 1 (TDP1): qHTS in cells in absence of CPT; DT40 Tdp1-/- hTDP1 cells, no CPT, ATP luminescence, 48 h; Potency, µM (top dose mostly 46.2 µM), for the others: at the top dose activity change, negative = growth inhibition, usual class: inhibitors; 420,000 compounds, 15% hits; AID 686978, 2013; further: nearly all actives have a fitted effect of over 55% in size
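Chicken DT40 Tdp1-/- cells stably complemented with human TDP1 were seeded at 400 cells/well with DMSO in place of 20 nM camptothecin. After compound pinning, cells grew at least 48 hr at 37 °C; viability read by CellTiter-Glo luminescence.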
VDR inhibitor – blocks the human vitamin D receptor; P11473; VDR-SRC2-3 peptide fluorescence polarization, 2 h; Potency, µM, inactives show max response, negative = inhibition, actives largely listed as inhibitors; 400,000 compounds, 0.93% hits
Target sequence (P11473 whole entry, looked up): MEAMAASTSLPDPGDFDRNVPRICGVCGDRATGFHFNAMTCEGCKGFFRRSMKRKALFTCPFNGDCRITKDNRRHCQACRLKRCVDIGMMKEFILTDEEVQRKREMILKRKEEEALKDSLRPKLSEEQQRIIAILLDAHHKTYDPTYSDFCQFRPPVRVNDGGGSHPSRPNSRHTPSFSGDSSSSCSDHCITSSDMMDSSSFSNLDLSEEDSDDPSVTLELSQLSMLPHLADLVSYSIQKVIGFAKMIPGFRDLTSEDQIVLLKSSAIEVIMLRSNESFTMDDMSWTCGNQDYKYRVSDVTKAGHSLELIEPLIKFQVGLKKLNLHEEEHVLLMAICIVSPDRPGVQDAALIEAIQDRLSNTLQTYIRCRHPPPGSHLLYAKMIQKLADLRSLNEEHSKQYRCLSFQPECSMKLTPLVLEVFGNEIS
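Two reagent solutions held at 4 deg C in the dark were dispensed, compounds pinned at 23 nl, and the mixture incubated 2 h at room temperature. Read-out: fluorescence polarization of VDR–SRC2-3 peptide binding.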
* = called active by the depositor; ? = inconclusive; / = not tested or not shown; ! = not active in a repeat; [ ] = remark or other dose. The call rests on the fitted dose curve; in most records, active means well fitted curve in the direction sought with a large enough effect; inconclusive means small, poorly fitted or top-dose-only effect, or another doubt; inactive means no such curve, though single readings can be large; an effect the other way counts as inactive or inconclusive. On the % scale 0 is the no-effect control and ±100 the full control effect; potency means the concentration at half of the fitted maximal effect.

SMILES	TDP1 inh	DT40 TDP1 CPT	PLK1 PBD block	GCN5L2 inh	DT40 TDP1 no CPT	VDR inhibitor
Cc1c(/C=N/Nc2ccc(F)cc2)c(O)n(C)c(=O)c1C#N	11.9%	?	18.9µM*	-20.1%	?	-15.4%
COCc1nnc(NC(=O)c2ccc(S(=O)(=O)N3CCCc4ccccc43)cc2)o1	8.9%	23.1µM*	-12.0%	-7.9%	?	-5.7%
O=c1cnc2cncnc2n1Cc1ccccc1	/	5.8µM*	/	-5.4%	7.31µM*	-16.8%
O=C(Nc1cc(Sc2ccccn2)cc([N+](=O)[O-])c1)c1ccc(Cl)cc1	8.6%	?	-6.5%	-14.1%	23.1µM*	3.0%
CC1=CC2=NC(=O)/C(=C\c3ccc(-c4cccc(Cl)c4)o3)C(=N)N2O1	-9.4%	4.61µM*	1.0%	-18.3%	2.59µM*	27.6%
COC(=O)C1=CN(c2ccc(N3CCOCC3)cc2)C(N)=C(C#N)C1c1cccc(F)c1 (stereo not given)	/	?	-5.9%	/	8.2µM*	/
Cc1ccc(-c2cn3ccc(C)cc3n2)cc1	4.0%[12.3 µM]	?	/	-5.9%	?	-1.2%
Cn1c(=O)c2cc(NC(=O)CCc3ccc4c(c3)OCO4)ccc2n1Cc1ccc(F)cc1	/	16.4µM*	-6.7%	/	?	/
O=C(CSc1nc2ncccc2[nH]1)Nc1ccc2c(c1)OCO2	/	-6.6%	2.8%	-2.0%	-18.7%	-8.8%
Cc1ccc(CNC(=O)c2sc3nc[nH]c(=O)c3c2C)cc1	4.4%	-10.6%	/	-4.4%	-19.7%	6.8%
O=S1(=O)CCOC[C@H](c2ccccc2)N1Cc1cccc(F)c1	/	?	-2.7%	-0.5%	12.6µM*!	-18.0%
Cc1c(Cl)ccc2c(C(=O)NC(C)c3ccncc3)cc(-c3ccncc3)nc12 (stereo not given)	-2.7%	/	/	2.1%	/	/
Cc1ccc(C)c(CN2C(=O)c3ccccc3S(=O)(=O)c3ccc(C(=O)N4CCN(c5ccccn5)CC4)cc32)c1	4.6%	?	/	-10.7%	?	-12.3%
C[C@@H](C(=O)NCC1CC1)[C@H]1C[C@]1(C)[C@H](NC(=O)OCc1ccccc1)c1ccccc1	7.9%	25.9µM*	-6.2%	-3.1%	?	-5.0%
CC(C)(C)CC(C)(C)c1ccc(OCOCCOCCO)c(Cc2cc(C(C)(C)CC(C)(C)C)cc(Cc3cc(C(C)(C)CC(C)(C)C)ccc3OCOCCOCCO)c2OCOCCOCCO)c1	6.5%[56.1 µM]	/	/	0.0%[21.4 µM]	/	-6.4%
Cn1cc(/C=C(\C#N)C(=O)Nc2ccccc2O)c2ccccc21	/	?	13.4%	-1.8%	18.4µM*	13.1%
CN1c2ccccc2C(O)=C(C(=S)Nc2ccc(F)c(Cl)c2)S1(=O)=O	-2.8%	?	-15.1%	-7.4%	18.4µM*	-19.9%
Cc1ccc(Nc2ncnc3c2cnn3C)cc1	1.2%	-29.0%	-12.7%	-0.6%	?	11.8%
O=C(CN1C(=O)NC2(CCCCC2)C1=O)Nc1ccc(F)cc1	2.5%	3.7%	7.4%	-7.6%	7.0%	6.0%
Cc1ccc(CN2C[C@H](Sc3ccccn3)C[C@H]2C(=O)Nc2ccc3sc(C)nc3c2)s1	/	18.5%[9.04 µM]	/	/	-2.6%	/
Cc1nc(N2CCN(Cc3ccc(Cl)cc3)CC2)c2oc3ccccc3c2n1	4.8%	23.1µM*	3.9%	-6.4%	16.4µM*	2.6%
O=C(NC1CCCCC1)C(c1ccncc1)N(Cc1ccc(F)cc1)C(=O)c1ccccn1 (stereo not given)	/	11.3%	-1.3%	-9.6%	-8.1%	-1.1%
Cc1cc2cc(CN(Cc3ccc4c(c3)OCO4)Cc3nnnn3C3CCCC3)c(=O)[nH]c2cc1C	6.2%	16.4µM*	-0.5%	-2.9%	13µM*	3.1%
CCOc1ccc(CCNC(=O)CSc2cc(=O)n(CC)c3ccccc23)cc1OCC	2.7%	?	0.4%	-0.4%	?	-4.9%
CS(=O)(=O)c1ccccc1-c1nc(-c2cccc(Cl)c2)no1	0.0%	4.0%	-7.7%	-7.0%	?	-4.5%
SMILES	TDP1 inh	DT40 TDP1 CPT	PLK1 PBD block	GCN5L2 inh	DT40 TDP1 no CPT	VDR inhibitor
COc1cccc(-c2nc(CS(=O)(=O)CC(=O)Nc3c(C)cc(C)cc3C)c(C)o2)c1	-1.2%	18.4µM*	/	1.2%	23.1µM*	-4.4%
CCCCc1nn2c(=O)cc(COC(=O)C(C)Oc3ccccc3)nc2s1 (stereo not given)	7.1%	-4.4%	/	-1.4%	-3.7%	5.2%
Cc1cc(C)c2c(-n3cccc3)c(NC(=O)OC(C)C)sc2n1	3.9%	18.4µM*	-6.9%	-2.3%	20.6µM*	-10.8%
CCn1c(SCC(=O)NC(=O)NC(C)(C)C)nc2ccccc21	2.5%	?	9.47µM*	-5.7%	?	?
Cc1ccc(NC(=S)/N=C(\N)Nc2nc(C)c3cc(C)ccc3n2)c(C)c1	5.4%	20.6µM*	-7.8%	-11.2%	11.6µM*	?
COc1ccc(N=c2oc3c(OC)cccc3cc2C(=O)NCc2ccco2)cc1OC	9.5%	11.6µM*	1.0%	-10.9%	7.31µM*	16.5%
O=C1CCc2cc(S(=O)(=O)N3CCCCC3)cc3c2N1CC3	-2.1%[0.505 µM]	-5.6%	-0.2%	5.6%	-7.2%	-2.8%
O=c1[nH]cnc2n[nH]nc12	/	-7.7%	/	/	?	/
COc1ccc(-c2cnc(N)n2CC2CCCO2)cc1 (stereo not given)	15.4%	?	26.7µM*	-17.6%	?	7.5%
Cn1c(=O)c2c(nc(CN3CCCCC3)n2CCc2ccccc2)n(C)c1=O	1.9%	-14.9%	-8.4%	2.5%	?	8.3%
CC(C)Oc1cccc(C(=O)NC(=S)Nc2ccc(N3CCN(C)CC3)cc2)c1	8.6%	?	-16.0%	-3.9%	?	-10.3%
